# Bioassay records deposited in PubChem BioAssay by several laboratories.
# Sampled rows, rich in hits. Any-hit rate of the full collection: about 5.1%.
# MPTP inh – inhibitors of mitochondrial permeability transition pore. isolated mouse mitochondria, Ca2+ swelling absorbance, 30 min. inhibition, % at 10 µM. 360,000 compounds, 1.4% hits. AID 602449;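 active = inhibition of 50% or more, scaled per plate between neutral and stimulator controls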;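 also: 0% = DMSO wells given calcium and 100% = 1 mM EGTA wells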
# GRIN3A LBD mod – modulators (binders) of human NR3A ligand-binding domain | NR3A LBD differential scanning fluorimetry, Tm shift; 0% = protein alone, 100% = glycine-bound protein | Tm shift relative to glycine control, % at 25 µM | 340,000 compounds, 2.5% hits | AID 1259313;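 active = melting temperature shift of at least 10% of the positive control shift, at one fixed dose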
# CRFBP-R2 block – blocks CRF-induced signaling of the CRF-BP/CRF-R2 complex; inhibition, % at 11.8 µM; 350,000 compounds, 0.59% hits; HEK293 CRF-R2/CRF-BP, CRF-induced calcium fluorescence;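 active = inhibition of the ligand-induced calcium signal above about 50% at the single tested concentration, limit read from the data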
# ANO1 block – blocks the mouse calcium-activated chloride channel TMEM16A. Q8BHY3. 310,000 compounds, 1.2% hits. HEK293 TMEM16A/YFP iodide influx fluorescence, ionomycin. normalized B-score (activity score, 25-100; higher = stronger inhibition) at 10 µM;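 active = ratio plate-corrected score three or more library SD toward inhibition, starting fluorescence score within five deviations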;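 also: score derived from kinetic fluorescence span divided by baseline fluorescence per well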
# TMEM16A act – activates or potentiates the mouse TMEM16A chloride channel | Q8BHY3 | HEK293 TMEM16A/YFP-H148Q/I152L, iodide quench fluorescence; active compounds read low | B-score at 10 µM | 340,000 compounds, 0.3% hits | AID 623877;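 active = fluorescence-ratio B-score plate-corrected deviation score at least 3 library SD below zero, with starting fluorescence score within 5 deviations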;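 also: channel opened by trigger with iodide after compound preincubation; score built on the fluorescence ratio of max minus min over baseline; more negative score means more quench and so TMEM16A activation or potentiation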
# CRFR2-BP ag – agonists of human CRF-binding protein/CRF-R2 receptor complex; HEK293 CRF-R2/CRF-BP, calcium dye fluorescence (FLIPR); percent of saturating CRF peptide response; activation, % at 13.2 µM; 350,000 compounds, 0.46% hits; AID 588473;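 active = activation of at least 50%, plus an integration ratio under a set limit after plate pattern correction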;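 also: plate controls were neutral control wells without compound for no effect and CRF at EC100 for full effect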
# An asterisk follows results filed as active; i = inactive; nt = no result given.
SMILES,MPTP inh,GRIN3A LBD mod,CRFBP-R2 block,ANO1 block,TMEM16A act,CRFR2-BP ag
Cc1sc(NC(=O)Nc2ccccc2)c(C(N)=O)c1C,0,13*,-10,i,i,0
C[C@H]1CN(c2ccccc2)C(=O)[C@@H]1CC(=O)Nc1ccccc1,0,nt,19,nt,nt,-1
COC(=O)CSC1=NS(=O)(=O)c2ccccc21,-2,-3,92*,i,i,-10
C[C@H](NC(=O)c1[nH]cnc1C(=O)N[C@@H](C)CO)c1ccccc1,0,nt,-8,nt,nt,2
COc1ccc(OCC(=O)Nc2nc3ccc(NC(C)=O)cc3s2)cc1,-2,14*,1,i,i,2
C=C(CN(C)C)C(=O)c1cc(C)ccc1C,-2,11*,8,nt,i,4
CCCC(Oc1ccc(Br)cc1)c1nc2c3cc(OC)c(OC)cc3nc(=S)n2[nH]1 (stereo not drawn),5,16*,-3,i,i,0
O=C(Nc1nc2ccccc2[nH]1)C1CC1,1,0,2,i,-5.8*,1
COc1ccc(-c2ccc(C(=O)N3CCOCC3)c3occc23)c(C)c1,1,nt,nt,nt,nt,nt
CCOC(=O)C1CCN(CC(O)COCc2ccc3c(c2)OCO3)CC1 (stereo not drawn),1,-1,5,i,i,-2
O=C(CSc1nc2ncc(Cl)cc2[nH]1)c1c[nH]c2ccccc12,34,6,-7,i,i,2
N#CCC(CNc1ncc(C(F)(F)F)cc1Cl)OC(=O)c1ccc(Cl)cc1 (stereo not drawn),1,11*,-35,i,i,2
Cc1ccc(Cc2c(-c3cccc(Br)c3)nc3cc(C)c(Br)c(C)n23)cc1,1,nt,nt,nt,nt,nt
CCn1c(SCC(=O)N2CCC(C)CC2)nc2c(c1=O)SCC2,1,-1,3,i,i,0
CC(=NO)C1CCC2C3CCC4=CC(=NO)CCC4(C)C3C(=O)CC12C (stereo not drawn),0,18*,-8,nt,i,-2
N#CC1(NC(=O)COC(=O)Cc2c[nH]c3ccccc23)CCCCC1,0,nt,-5,nt,nt,1
Cc1ccc(-c2cc(-c3ccccc3C)[nH]n2)c(O)c1,0,4,1,i,i,1
N#Cc1ccc(OCC(O)CN2CCN(CC(O)COc3ccc(C#N)cc3)CC2)cc1 (stereo not drawn),-1,1,15,i,i,-1
O=C1C2C3C=CC(C3)C2C(=O)N1c1cccc(N2C(=O)C3C4C=CC(C4)C3C2=O)n1 (stereo not drawn),0,1,-91,i,i,73*
Cc1c(C(=O)NC2CC(=O)N(c3ccc4c(c3)OCCO4)C2)cccc1[N+](=O)[O-] (stereo not drawn),0,-3,3,i,i,0
Cc1ccc(-c2cc(-c3cccc(F)c3)n[nH]2)c(O)c1,1,17*,5,i,i,7
Cc1ccc2nc(SCCCCOc3ccccc3)[nH]c2c1,38,-3,8,100*,i,3
C[C@@H]1CCCCO[C@@H](CN(C)Cc2ccccc2)[C@@H](C)CN([C@H](C)CO)C(=O)c2cc(NC(=O)Nc3cccc4ccccc34)ccc2O1,-1,nt,-24,nt,nt,4
Cn1c(=O)c(C(=O)COc2ccc(C#N)cc2)c(N)n(Cc2ccccc2)c1=O,-3,-2,24,i,i,55*
COc1ccccc1-c1nnc(SCC(=O)Nc2ccc(N3CCOCC3)cc2)n1C,-1,-1,2,i,i,-1
CC(=O)c1ccc(OCC(O)Cn2nnc3ccccc32)cc1 (stereo not drawn),1,1,4,i,i,2
COC(=O)c1cc(NC(=O)CC2SC(=Nc3ccccc3)N(CCc3c[nH]c4ccccc34)C2=O)cc(C(=O)OC)c1 (stereo not drawn),4,23*,4,i,i,3
